PfHsp90 yeast 2 = reduces growth (ATP signal) of yeast expressing P. falciparum Hsp90; S. cerevisiae expressing PfHsp90, BacTiter-Glo ATP, 48 h; yeast lacking PDR1 and PDR3 efflux regulators; 0.32% of 310,000 active; inhibition, % at 9.4 µM;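 active means every replicate shows inhibition above about 80%, whatever the replicate mean, limit read from the data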
Beta2AR agonist = human beta-2 adrenergic receptor agonism by FAP. P07550. Am2.2-beta2AR cells, FAP receptor internalization, flow cytometry. response, % (no concentration beside the values). 0.43% of 340,000 active. AID 504454;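 active means response above a set limit, near 3 SD of response in nonfluorescent compounds, cut at about 42% in these data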
Target sequence (P07550 whole entry, looked up): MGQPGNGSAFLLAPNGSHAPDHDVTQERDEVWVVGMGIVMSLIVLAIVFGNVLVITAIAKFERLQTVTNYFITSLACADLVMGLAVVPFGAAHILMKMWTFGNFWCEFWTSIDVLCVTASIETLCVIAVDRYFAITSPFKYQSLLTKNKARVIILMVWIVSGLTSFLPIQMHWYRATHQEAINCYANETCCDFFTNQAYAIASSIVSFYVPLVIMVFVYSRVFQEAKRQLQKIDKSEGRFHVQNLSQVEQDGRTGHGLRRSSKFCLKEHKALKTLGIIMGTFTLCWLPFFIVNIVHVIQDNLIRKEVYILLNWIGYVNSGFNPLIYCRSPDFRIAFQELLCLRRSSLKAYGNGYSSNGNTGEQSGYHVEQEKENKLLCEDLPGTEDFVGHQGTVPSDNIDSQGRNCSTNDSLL
tim10-1 inh = inhibits growth of tim10-1 mutant yeast | S. cerevisiae tim10-1 ts strain growth, BacTiter-Glo, 24 h | 2.2% of 330,000 active | inhibition, % at 20 µM | AID 463190;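 active means inhibition of at least 40%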;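 further: mutant grown at 25 °C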
TIM10 inh = growth inhibitors of TIM10 yeast strain. S. cerevisiae TIM10 strain growth, BacTiter-Glo luminescence, 24 h. 1.4% of 330,000 active. inhibition, % at 10 µM;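 active means inhibition of 40% or more at the single tested concentration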;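 further: wild-type TIM10 isogenic control strain grown at permissive 25 °C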
tim23-1 inh = growth inhibitors of tim23-1 mutant yeast; 1.3% of 330,000 active; S. cerevisiae tim23-1 growth, BacTiter-Glo luminescence, 24 h; inhibition, % at 20 µM; AID 463212;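 active means growth inhibition of the mutant yeast at or above 50%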;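 further: temperature-sensitive mutant grown at 25 °C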
tim10-1 conf = tim10-1 yeast growth inhibition, confirmed; shares compounds with tim10-1 inh; S. cerevisiae tim10-1 ts strain growth, BacTiter-Glo, 24 h; inhibition, % at 20 µM; 56% of 7,400 active; AID 463213;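 active means inhibition of yeast growth at or above a set limit in either of two repeat tests at 20 µM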;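 further: tim10-1 mutant grown at permissive 25 °C to find synthetic lethal compounds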
tim10 confirm = TIM10 yeast growth inhibition, confirmed | AID 463215 | 63% of 4,600 active | inhibition, % at 10 µM | shares compounds with TIM10 inh | S. cerevisiae tim10 strain growth, BacTiter-Glo luminescence, 24 h;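 active means inhibition of yeast growth at or above a set limit in either of two replicates at 10 µM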; further: this counterscreen used the strain with wild-type TIM10
Large screens that a line does not name were inactive (follow-up assays come after a bar, where shown). An excerpt weighted towards active compounds, which were near 3.8% of everything screened.

c1ccc(Oc2nc(-c3ccccn3)nc3ccccc23)cc1	tim10-1 inh 43, TIM10 inh 50 (no result: PfHsp90 yeast 2) | tim10-1 conf inactive | tim10 confirm inactive
COc1ccc(-c2ccnc3nc(N4CCN(c5ccccc5)CC4)nn23)cc1	tim10-1 inh 43, TIM10 inh 47 (no result: PfHsp90 yeast 2) | tim10-1 conf 36 | tim10 confirm inactive
O=C(CN1C(=O)NC(CCc2ccccc2)C1=O)Nc1ccc(F)c(F)c1F (stereo unspecified)	none
CCOC(=O)C1CCCN(C(=O)c2[nH]c3ccc(OC)cc3c2C)C1 (stereo unspecified)	none
CC(=O)N(C)c1ccc(NS(=O)(=O)c2cccc3nsnc23)cc1	none
Cc1ccc(-c2cc3c(N=O)c4ccccc4c-3n[nH]2)cc1	tim10-1 inh 43.0, TIM10 inh 44.2 | tim10-1 conf inactive | tim10 confirm 28.6
O=c1oc(-c2ccccc2)cc(Cl)c1Cl	PfHsp90 yeast 2 116.9, Beta2AR agonist 50.9, tim10-1 inh 81.0, TIM10 inh 75.9 | tim10-1 conf 86.3 | tim10 confirm 78.2
C/C(=N\NC(=O)CSc1nc(C)cc(C)n1)c1ccc2c(c1)OCCO2	none
O=C(/C=C/c1ccc(N2CCC(c3ccccc3)=N2)cc1)c1ccccc1	tim10-1 inh 41, TIM10 inh 43 (no result: PfHsp90 yeast 2, Beta2AR agonist) | tim10-1 conf inactive | tim10 confirm inactive
CCC(C)[C@H](NC(=O)c1cc2cc(Cl)ccc2n1C)C(=O)N1CCC(C(=O)O)CC1 (stereo partly specified)	none
N#CC1(C#N)[C@@H](C(=O)C23CC4CC(CC(C4)C2)C3)C12CCOCC2	tim10-1 inh 56.7, TIM10 inh 43.9 | tim10-1 conf 48.3 | tim10 confirm inactive
Cc1nccn1-c1cc(C(C)(C)C)nc2c(-c3ccccc3)cnn12	tim10-1 inh 50.4, TIM10 inh 53.8 | tim10-1 conf 48.1 | tim10 confirm 54.7
Nc1nc(-c2ccc3c(c2)NC(=O)CO3)cs1	none
COc1ccccc1C/C(N)=N/OC(=O)COc1ccc(C)cc1C	tim10-1 inh 48.5, TIM10 inh 43.3 | tim10-1 conf 42.2 | tim10 confirm 35.1
Cn1c(/C=C/c2ccc([N+](=O)[O-])o2)nc2ccccc2c1=O	PfHsp90 yeast 2 98.4, tim10-1 inh 77.0, TIM10 inh 76.8 | tim10-1 conf 58.2 | tim10 confirm inactive
C=C(C)COc1ccc(-c2n[nH]c(C)c2-c2ccc(OC)c(OC)c2)c(O)c1	tim10-1 inh 44, TIM10 inh 41 | tim10-1 conf 33 | tim10 confirm 38
Cc1cc(NCCCN2CCOCC2)n2ncc(-c3ccc(Cl)cc3)c2n1	none (no result: PfHsp90 yeast 2)
Cc1ccc(COc2ccc(Br)cc2/C=N/O)cc1	tim10-1 inh 51, TIM10 inh 46 | tim10-1 conf inactive | tim10 confirm inactive
COc1ccccc1C(=O)NC(=S)Nc1ccccc1N1CCCC1	none (no result: PfHsp90 yeast 2)
CCC1CSC(Nc2ccc(C(=O)/C=C/c3cccc(C)c3)cc2)=N1 (stereo unspecified)	tim10-1 inh 57, TIM10 inh 62 | tim10-1 conf 44 | tim10 confirm 62
C=CCN1c2ccccc2C(=O)CS1(=O)=O	none
N/C(=N\OC(=O)c1ccc2c(c1)OCO2)c1cccc([N+](=O)[O-])c1	tim10-1 inh 48.4, TIM10 inh 43.8 | tim10-1 conf 32.7 | tim10 confirm inactive
CN(C)C(CNC(=O)CSc1nc2ccccc2c(=O)n1Cc1ccco1)c1ccccc1 (stereo unspecified)	none
COc1cccc2sc(N3CCN(C(=O)c4ccco4)CC3)nc12	none
CN(C)c1ccc(N=Cc2nc(-c3ccccc3)oc2OC(=O)c2ccccc2)cc1	none
O=C1CCCCC1Nc1ccc2ccccc2c1 (stereo unspecified)	none (no result: tim10-1 inh, TIM10 inh, tim23-1 inh)
CCn1c(-c2cccnc2Cl)nc2cc(Cl)c(Cl)cc21	none
C=C1CCC[C@]2(C)C[C@H]3OC(=O)C(CN4CC(C)OC(C)C4)[C@H]3C[C@@H]12 (stereo partly specified)	tim10-1 inh 42, TIM10 inh 40 | tim10-1 conf 31 | tim10 confirm 37
